This is one part of a sample in which hits are shown more often than they occur.
CD40 NFkB inh = CD40 pathway inhibition in BL2 cells; BL2 NF-kB luciferase reporter, CD40L-induced, 4 h; inhibition, % at 10 µM; hit rate 0.94% among 83,000; AID 1053188;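 active = mean inhibition of at least 50% with a set share of replicates also reaching that level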;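 note: 0% = neutral control wells and 100% = IKK inhibitor VII at 50 µM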
Active calls of the source: *; + = active, no number; ! = not confirmed by another sample; [ ] = dose if it differs, or a comment.

SMILES	CD40 NFkB inh
O=C(NCC1CC1)[C@@H]1[C@@H](CO)[C@@H]2Cn3c(ccc(-c4cccc(F)c4)c3=O)[C@@H]2N1CC1CCOCC1	-8[25 µM]
COc1cccc(-c2ccc([C@@H]3[C@@H](C#N)N(C(=O)Cc4ccccc4)[C@@H]3CO)cc2)c1	-3
FC(F)(F)c1cnc(-c2cnc3c(-c4ccc(Cl)cc4)cnn3c2)c(Cl)c1	0
CCCNC(=O)N[C@@H]1CC[C@@H](CCn2cc(C3CCCC3)nn2)O[C@@H]1CO	9
O=C(Cn1ncc(Cl)c(Cl)c1=O)c1ccc2c(c1)OCCO2	98*
C/C=C/c1ccc([C@H]2[C@@H](CNC(C)C)N(C(=O)c3ccccn3)[C@H]2CO)cc1	11[25 µM]
COc1cccc(/C=N/Nc2ccc(C(=O)O)cc2)c1O	96*
N#C[C@H]1[C@@H](c2ccccc2-c2ccc(F)cc2)[C@@H](CO)N1C(=O)NC1CCCC1	9
O=C(c1ccccn1)N1CC[C@H]2[C@H](CO)Nc3ccc(-c4ccc(F)cc4)cc3[C@H]21	-55[25 µM]
O=C(c1ccccc1F)N1CC[C@@H]2[C@H](CO)Nc3ccc(Br)cc3[C@@H]21	-49
CCOC(=O)COc1ccc2c(=O)c(-c3ccccc3)coc2c1	-13
O=C(Nc1ccc(NC(=O)c2cccs2)cc1)c1ccc2c(c1)OCCO2	3
O=C1S/C(=C\c2ccc(N3CCOCC3)o2)C(=O)N1Cc1ccc(F)cc1	82*
COCCn1c(C)cc(C(=O)COC(=O)c2ccc(Cl)c(S(N)(=O)=O)c2)c1C	21*
CC(C)(C)NC(=O)/C=C/c1cccs1	-12
CC(C)NC(=O)N(C)C[C@@H]1OCCCC[C@H](C)Oc2ccc(NC(=O)NC3CCCCC3)cc2C(=O)N([C@@H](C)CO)C[C@H]1C	2
CNC[C@H]1Oc2ccccc2C(=O)N(C)C[C@H]1C	-4
N#C[C@@H]1[C@@H](c2ccc(C#Cc3ccccc3F)cc2)[C@H](CO)N1C(=O)C1CCCC1	-7
CC(C)C#Cc1ccc([C@H]2[C@H](C#N)N(C(=O)c3ccccn3)[C@H]2CO)cc1	15[25 µM]
O=C(COCc1cc(-c2ccc3c(c2)OCO3)on1)N1CCCCC1	-68
Oc1ccc(CN2CCCc3ccccc32)c2cccnc12	11
Cc1noc(C)c1S(=O)(=O)Nc1ccc2c(c1)CC(=O)N([C@H](C)CO)C[C@H](C)[C@@H](CN(C)Cc1ccc(Oc3ccccc3)cc1)O2	33[25 µM]
CNC[C@@H]1Oc2ccc(NS(C)(=O)=O)cc2C(=O)N(C)C[C@@H]1C	5
O=C(C[C@H]1C[C@H]2c3cc(NC(=O)c4ccc5c(c4)OCO5)ccc3O[C@H]2[C@@H](CO)O1)NCc1ccccn1	4[25 µM]
CCCCNC(=O)C1(C)CCN1C(=O)c1ccc(C)c(F)c1 (configuration not stated)	3
SMILES	CD40 NFkB inh
C/C=C/c1ccc([C@H]2[C@@H](CO)N(C(C)=O)[C@@H]2CN(CCC)C(=O)C2CCC2)cc1	16[25 µM]
COc1ccccc1NC(=O)N(C)C[C@H]1OCc2ccccc2-c2c(n(C)c3ccccc23)C(=O)N([C@H](C)CO)C[C@H]1C	3
CC(=O)Nc1ccc(C=CC=Cc2cccc([N+](=O)[O-])c2)cc1	-22
O=C(C1CCOCC1)N1CC(=O)N2[C@H](CO)[C@H](c3ccc(-c4cccnc4)cc3)[C@@H]2C1	-18[25 µM]
COCC(=O)NC[C@H]1N[C@H](CO)[C@H]1c1ccc(C2=CCCC2)cc1	-12
N#CC1(NC(=O)COC(=O)c2cc([N+](=O)[O-])ccc2N2CCOCC2)CCCCC1	-2
CC(=O)Nc1ccc2c(c1)CC(=O)N(C)C[C@@H](C)[C@@H](CN(C)C(=O)OC(C)(C)C)O2	5
COc1ccccc1N(C(C)=O)C1=C(Cl)C(=O)c2ccccc2C1=O	101*
CC1OC(CC(=O)O)CC2=C1C(=O)c1c(O)cccc1C2=O (configuration not stated)	104*
CCCCNC(=O)C1(C)CCN1C(=O)c1ccccc1Br (configuration not stated)	9
O=C(c1cccnc1)N1C[C@H]2[C@@H](c3ccccc31)[C@@H](CO)N2C(=O)C1CCCCC1	1
OCc1cc2ncnc(Nc3ccc(O)c(Br)c3)c2cc1CO	-5[25 µM]
O=C(C[C@@H]1CC[C@@H]2[C@H](COC[C@H](O)CN2C(=O)c2ccc3c(c2)OCO3)O1)NCCN1CCCC1	-4
Nc1cccc2nc3ccccc3cc12	+
CCCCC(CC)C(=O)Nc1ncc([N+](=O)[O-])s1 (configuration not stated)	8
OC(CN1CCOCC1)Cn1c(-c2cccc(Cl)c2)nc2ccccc21 (configuration not stated)	0
COc1cccc(NC(=O)N(C)C[C@H]2OCc3ccccc3-c3ccccc3C(=O)N([C@@H](C)CO)C[C@@H]2C)c1	-6[25 µM]
C[C@H]1CN([C@@H](C)CO)C(=O)c2c(c3ccccc3n2C)-c2ccccc2CO[C@@H]1CN(C)Cc1cccc(C(F)(F)F)c1	61*[25 µM]
O=C(Nc1cccc(C(F)(F)F)c1)OCc1ccncc1	3
O=C(Nc1ccc(C(F)(F)F)cc1)N1C[C@@H]2N[C@H](C1)C2c1ccc(-c2ccccc2)cc1 (some centres not stated)	70*!
Cc1noc(C)c1NC(=O)N1C[C@@H](O)COC[C@@H]2O[C@@H](CC(=O)N[C@@H]3CCN(Cc4ccccc4)C3)CC[C@H]21	-9[25 µM]
